# Marburg entry inh – Marburg virus entry inhibition; Marburg virus pseudotyped entry inhibition, cell reporter; Potency, µM (highest dose often 37.8 µM), inactives show at the top dose activity change, negative = inhibition, most hits filed as inhibitors; 1.8% of 300,000 active; AID 540276; calls by dose curve; tested in HEK293 cells; note: potency is the fitted concentration of half-maximal effect
# Vaccinia mCherry – inhibitors of vaccinia virus infection (mCherry reporter signal) | Potency, µM (doses to about 36.5 µM), for inactives: top-dose activity change, negative = inhibition, hits mostly inhibitors | AID 720579 | Vaccinia virus mCherry reporter infection, fluorescence | 0.63% of 310,000 active; calls by dose curve; tested in A549 cells; note: potency is the fitted concentration of half-maximal effect; nearly all actives have a fitted effect of over 35% in size
# FMDV antiviral – blocks foot and mouth disease virus; FMDV antiviral cell-based qHTS; Potency, µM (titrated, usually from 57.9 µM), inactives show at the highest dose activity change, negative = inhibition, hits mostly inhibitors; 1.2% of 410,000 active; AID 1159524; calls by dose curve; tested in HEK293T cells; note: read-out not given here; potency is the fitted concentration of half-maximal effect; nearly all actives have a fitted effect of over 45% in size
# Vaccinia Venus – vaccinia inhibition (Venus reporter). Vaccinia virus Venus reporter expression, fluorescence. AID 720580. 0.46% of 330,000 active. Potency, µM (titrated, usually from 36.5 µM), inactives show at the highest dose activity change, negative = inhibition, usual class: inhibitors; calls by dose curve; tested in A549 cells; note: potency is the fitted concentration of half-maximal effect; nearly all actives have a fitted effect of over 30% in size
# Lassa entry inh – blocks Lassa virus binding to or entry into cells; Potency, µM (doses to about 37.9 µM), for inactives: top-dose activity change, negative = inhibition, actives largely listed as inhibitors; 1.2% of 300,000 active; AID 540256; Lassa virus pseudotype entry inhibition, cell reporter; calls by dose curve; tested in HEK293 cells; note: potency is the fitted concentration of half-maximal effect; nearly all actives have a fitted effect of over 50% in size
# HCMV inh – inhibitors of human cytomegalovirus; AID 1259415; activity change, negative = inhibition, % at 57.5 µM; 4.5% of 410,000 active; HFF cells, HCMV-luciferase reporter, 72 h; stronger effect = lower value; in the data active = activity change below about -60%; inconclusive = no clear call, values can overlap the other calls; inactive = above about -39%
#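 Screen run at 2 compound doses on HFFs infected with reporter HCMV, MOI 1 PFU/cell. Luciferase activity from cell lysates at 72 h post infection gave inhibition relative to buffer-only and Salinomycin wells.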
# Numbers without * were called inactive; i = inactive; ? = inconclusive; . = no result shown; ! = not active in a repeat; [ ] = remark or other dose. An excerpt weighted towards active compounds, which were near 6.5% of everything screened. % is set by controls: 0 for no effect and ±100 for the full control effect.
SMILES,Marburg entry inh,Vaccinia mCherry,FMDV antiviral,Vaccinia Venus,Lassa entry inh,HCMV inh
CCOc1ccccc1NC(=O)c1nnn(CC(=O)Nc2ccccc2CC)c1N,-12%[46.1 µM],-15%,-3%,-4%,0%[46.1 µM],-15
O=S1(=O)C=CCN1C1CCCC1,.,.,.,.,7%[46.1 µM],.
Cc1cc(=O)oc2cc(NC(=O)C(CCCCN)NC(=O)C(CC3CCCCC3)NC(=O)OCC3c4ccccc4-c4ccccc43)ccc12 (stereo unspecified),.,.,-8%,.,.,.
C=C(c1ccc2nc(NC(=O)OC)[nH]c2c1)c1cccs1,?,?,12%,?,?,-88*
O=C(Nc1ccc(Br)cc1)c1cc(Br)cc(Br)c1O,.,.,.,.,.,-99*
COc1ccc2c(c1)[C@@H](NS(C)(=O)=O)[C@H](C)[C@@H](c1ccccc1)N2Cc1cccc(F)c1,.,.,.,.,.,-9
O=S1(=O)C=C(SCCN2CCCCC2)c2ccccc21,-3%,-29%,1%,-11%,1%,-20
Cc1cc(C(=O)COc2ccccc2C(N)=O)c(C)n1CC1CCCO1 (stereo unspecified),?,-11%,28µM*,-17%,-13%,-62*
Cc1ccc2cc(C3CC(c4cccs4)=NN3S(C)(=O)=O)c(Cl)nc2c1 (stereo unspecified),.,.,41%,.,.,?
Clc1ccc(OCc2nc(-c3ccccn3)no2)c(Br)c1,?,-7%,-48%,-11%,9.2µM*,-61*
O=C(Nc1cccc(-c2csc(Nc3ccccc3)n2)c1)c1ccccc1,.,5µM*,5%,?,.,-16
Cc1ccc(C)c(CN2C(=O)c3ccccc3Sc3ccc(C(=O)N4CCC5(CC4)OCCO5)cc32)c1,.,-20%,-9%,-21%,?,-72*
CC1CCN(CCC(=O)Nc2ccc(Br)cc2)CC1,?,-18%,.,-14%,-29%,-68*
N#CCC(=O)Nc1ccc(C(=O)OCC(=O)NC(=O)Cc2ccccc2)cc1,-2%,-11%,47%,3%,14%,-13
CCN(c1ncnc2c1cnn2-c1cccc(Cl)c1)C1CCCCC1,.,-8%,-24%,0%,?,?
NC(=O)c1c(NC(=O)c2ccc([N+](=O)[O-])o2)sc2c1CCCC2,-2%[46.1 µM],?,27%,-23%,?,6
C=C(C)CNC(=O)c1ccc2nc(Cc3ccc(OC)cc3)oc2c1,-17%,i,16%,-19%,6.3µM*,103
COc1ccc(CNC(=O)Nc2nc(C(N)Cc3ccc(F)cc3)cs2)cc1 (stereo unspecified),.,-21%,-19%,?,.,-2
CC(=O)C1C(N2CC2)CC2C3CCC4=CC(=O)CCC4(C)C3CCC21C (stereo unspecified),?,-17%,-17%,?,?,-63*
COc1ccc(N2CCc3c(C)nc4c(OC)cccc4c32)cc1,?,-14%,16%,-12%,?,-66*
CSC1(SC2=NCCN2)SC2(NCCN2)S1,10µM*,i,-10%,-12%,10%,?
COc1ccc(C2=NCC(C)n3c2c2ccc(C(F)(F)F)cc2[n+]3[O-])cc1 (stereo unspecified),.,.,.,.,.,3
c1ccc(-c2nc3nonc3nc2-c2ccccc2)cc1,?,-20%,?,-9%,-26%,-78*
N#Cc1cccc(-c2nc(NCCN3CCOCC3)c3ccccc3n2)c1,.,.,19%,.,.,.
Cc1cccc(CCNC(=O)C2CCCN(c3ncnc4c3nc3n4CCCCC3)C2)c1 (stereo unspecified),?,-14%,-19%,-20%,?,?
SMILES,Marburg entry inh,Vaccinia mCherry,FMDV antiviral,Vaccinia Venus,Lassa entry inh,HCMV inh
COc1cc(SC)ccc1C(=O)Nc1ncc(C)s1,1.5µM*,.,10µM*,.,?,-82*
C1COC(NC(C2CC2)C2CC2)=N1,11µM*!,-11%,-14%,-8%,-3%,-25
COc1ccc(Cl)cc1NC(=O)CN1C(=O)C(C)(C)c2cc(S(=O)(=O)N3CCCCC3)ccc21,.,-14%,55%,-20%,?,-9
Cc1ccc(Nc2nc(N3CCOCC3)c3ccccc3n2)cc1,?,-4%[1.46 µM],?,?,?,-32
COC(=O)C1=C(C)N(CCC(C)O[Si](C)(C)C(C)(C)C)C(=O)N(C(C)=O)C1c1ccccc1 (stereo unspecified),7%[14.2 µM],.,.,.,.,.
CC(C)(C)OC(=O)NCc1ccc(NC(=O)c2nc[nH]c2C(=O)NCCCCCCNC(=O)c2[nH]cnc2C(=O)Nc2ccc(CNC(=O)OC(C)(C)C)cc2)cc1,.,-23%,0%,?,.,-2
CSCCC(NS(=O)(=O)c1ccc(Cl)cc1)C(=O)OCC(=O)NC1CC1 (stereo unspecified),0%,-8%,-1%,-5%,6%,-20
COc1ccc(N2CCN(c3ncnc4scc(-c5ccc(F)cc5)c34)CC2)cc1,?,i,28µM*,-24%,-11%,-40
O=C(NC(=S)Nc1ccc(N2CCOCC2)cc1)c1ccc2c(c1)OCCO2,-18%,.,-29%,.,?,-85*
CC1(C)NCCN2C(=O)CS[C@H]21,16%[46.1 µM],.,.,.,.,.
CC(CN1CCOCC1)OC(=O)c1ccccc1Br (stereo unspecified),12%,.,17%,-21%,3%,49
COc1ccc(S[C@]2(c3nc(C)no3)CC(=O)N(P(=O)(OC)OC)[C@@H]2c2ccc(OC)cc2)cc1,.,.,.,.,.,39
Cc1c(C(=O)NCCc2cccnc2)cnn1-c1nccc(-c2ccccc2F)n1,.,-20%,12%,-28%,.,.
CCOP(=O)(OCC)c1nc(-c2ccccc2Cl)oc1N1CCOCC1,?,i,-2%,-1%,2%,-3
COc1cc(CCN2C(=O)NC(c3ccccc3)C(C(C)=O)=C2C)cc(OC)c1OC (stereo unspecified),6%[14.2 µM],.,.,.,.,.
Cc1c(C(=O)OCC(=O)c2c(N)n(CC(C)C)c(=O)n(C)c2=O)oc2ccccc12,10µM*,-6%,?,?,-23%,-64*
Cc1cc2c(c(-c3nc4ccccc4s3)c1)OC(CNC(=O)CCc1cccnc1)C2 (stereo unspecified),.,-8%,12%,14%,.,.
CN(C)C(=O)c1cccc(-c2cccc(-c3nc(C(=O)NCc4ccccc4)cc4c3[C@@H](CCO)N(S(=O)C(C)(C)C)C4)c2)c1 (stereo partly specified),.,11%,-16%,-11%,.,-61*
COc1ccc(/C=C/C(=O)C23CC4CC(CC(C4)C2)C3)cc1CN1CCOCC1,?,-24%,?,-26%,?,-82*
CCOC(=O)Cn1c(=O)c2c(nc(Br)n2Cc2ccccc2Cl)n(C)c1=O,-20%,-11%,?,-5%,?,37
Cc1ccc2nc(N3CCN(S(=O)(=O)c4ccc(C)c(Cl)c4)CC3)c(C#N)cc2c1,4.6µM*,.,1%,.,?,-40
O=C(NCCc1cccc(F)c1)C1CCN(S(=O)(=O)c2ccccc2)CC1,.,.,-16%,.,.,-36
CC(=O)Nc1cccc(S(=O)(=O)N2CCCCCC2)c1,-28%[46.1 µM],i,9%,-6%,-5%,-100*
